High-throughput results (PubChem)
D2 PAM-1 – Beta-Arrestin HTS for Positive Allosteric Modulators of the Human D2 Dopamine Receptor: Potentiators. DiscoveRx D2 beta-arrestin cells, luminescence, 90 min; 100% = 57 uM dopamine signal. potentiation, % (concentration not given with the values). 0.23% of 360,000 active; in the data active = potentiation above about 50%
Target sequence (P14416 whole entry, looked up): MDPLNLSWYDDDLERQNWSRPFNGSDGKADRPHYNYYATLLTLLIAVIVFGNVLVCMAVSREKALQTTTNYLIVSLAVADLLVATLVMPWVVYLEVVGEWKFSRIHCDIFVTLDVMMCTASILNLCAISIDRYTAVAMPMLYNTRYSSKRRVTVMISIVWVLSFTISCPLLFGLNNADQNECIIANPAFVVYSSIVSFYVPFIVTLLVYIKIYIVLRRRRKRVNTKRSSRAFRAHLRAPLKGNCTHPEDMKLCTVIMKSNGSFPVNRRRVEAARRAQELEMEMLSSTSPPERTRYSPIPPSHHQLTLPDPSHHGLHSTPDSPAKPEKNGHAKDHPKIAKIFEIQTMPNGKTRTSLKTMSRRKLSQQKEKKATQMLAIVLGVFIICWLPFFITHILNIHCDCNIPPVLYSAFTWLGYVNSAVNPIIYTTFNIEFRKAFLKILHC
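PathHunter beta-arrestin assay in DiscoveRx D2 cells. Compounds were added with an EC20 of dopamine (50 nM final) for 90 min at 37 deg C. Luminescence was read 1 h after detection reagent, with 57 uM dopamine as the EC100 control.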
D2 PAM-2 – HTS Assay for Positive Allosteric Modulators of the Human D2 Dopamine Receptor: Primary Screen for Potentiators; D(2) dopamine receptor (Homo sapiens), P14416; HEK293 T-REx D2, calcium flux, EC20 dopamine potentiation; 0.34% of 340,000 active; potentiation, % at 10 µM; AID 485347, 2010;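 active = potentiation over 3 SD above the plate norm, cut at about 30% in these data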; note: 0% is about no effect
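Calcium flux readout, no-wash dye, 1 read/s. Inducible HEK293 Trex D2 line, overnight 30 C. Compound alone 180 s (agonist flags), then EC20 dopamine, another 180 s to score potentiation.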
D2 antagonist – HTS Assay for Allosteric Antagonists of the Human D2 Dopamine Receptor: Primary Screen for Antagonists; D(2) dopamine receptor (Homo sapiens), P14416; HEK293 TREx D2 cells, calcium flux, dopamine EC80; inhibition, % at 10 µM; 2% of 340,000 active; AID 485344, 2010; in the data active = inhibition above about 30%; inactive = below that, where a call was filed; note: 0% is about no effect
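Calcium flux kinetic readout in an inducible HEK293 TREx D2 line plated overnight at 30 C. After 180 s compound exposure, an EC80 dopamine challenge follows with another 180 s kinetic read to detect antagonism.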
D2 ag-1 – HTS Assay for Allosteric Agonists of the Human D2 Dopamine Receptor: Primary Screen for Agonists; 0.53% of 340,000 active; activation, % at 2 µM; AID 485358, 2010; HEK293 T-REx D2 cells, calcium flux agonist mode;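 active = activation over 3 SD above normal in the single-dose calcium agonist read, cut at about 30% in these data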; note: 0% is about no effect
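Agonism scored from kinetic calcium signal (1 read/sec, 180 s) following compound pin transfer, after a 10 s baseline. Cells: HEK293 Trex line expressing inducible D2 receptor coupled to calcium, dye-loaded after overnight culture at 30 C.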
D2 ag-2 – Beta-Arrestin HTS for Positive Allosteric Modulators of the Human D2 Dopamine Receptor: Agonists; D(2) dopamine receptor (Homo sapiens), P14416; DiscoveRx PathHunter D2 beta-arrestin, luminescence, 90 min; 100% = 57 uM dopamine signal; activation, % (test concentration not listed); 0.084% of 360,000 active; AID 624465, 2012; in the data active = activation above about 40%
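DiscoveRx PathHunter D2 beta-arrestin cells (2,100/well) attached overnight, then compound-stimulated 90 min at 37 C in HBSS/10 mM HEPES/0.1% Tween-20 buffer; beta-galactosidase complementation read by luminescence after 1 h at ambient temperature. Dopamine 57 uM final (EC100) as control.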
Active calls of the source: *. A selection: hits, their analogues and other compounds. The true share with any hit is near 2.4%.

What do the screens show for `Cn1c(C(=O)NCCN2CCc3ccccc3C2)cc2c(=O)n(C)c3ccccc3c21`?
D2 PAM-1: -6.1; D2 PAM-2: -22.0; D2 antagonist: 48.0*; D2 ag-1: -1.6; D2 ag-2: 5.0

Results for COc1ccc(CNC(=O)N2CCc3ccccc3C2)cc1 ?
D2 PAM-1: -10.4; D2 PAM-2: 7.7; D2 antagonist: 34.1*; D2 ag-1: -1.2; D2 ag-2: -3.6

Results for CCC(Oc1ccccc1)C(=O)NC1C(=O)N2C1SC(C)(C)C2C(=O)O (configuration not stated) ?
D2 PAM-1: 3.9; D2 PAM-2: 5.3; D2 antagonist: -0.5; D2 ag-1: -0.2; D2 ag-2: 4.3

What do the screens show for `COc1ccc(Cl)c2c1[nH]c1nc(SCc3ccccn3)nnc12`?
D2 PAM-1: -17.3; D2 PAM-2: -10.4; D2 antagonist: 42.9*; D2 ag-1: -0.6; D2 ag-2: 1.5

What do the screens show for `CCc1nn(C(CC)C(=O)NCCCN2CC(C)CC(C)C2)c(=O)c2cc3oc(C)cc3n12` (configuration not stated)?
D2 PAM-1: -35.0; D2 PAM-2: -32.7; D2 antagonist: 63.7*; D2 ag-1: -0.3; D2 ag-2: -3.9

What do the screens show for `O=C(NCc1ccco1)c1ccc2c(c1)C(=O)c1ccccc1-2`?
D2 PAM-1: -6.9; D2 PAM-2: 13.8; D2 antagonist: 30.0*; D2 ag-1: -1.9; D2 ag-2: 2.6

How did CCc1ccc(NCc2cc3cc(OC)c(OC)cc3n(CC(=O)Nc3cc(C)ccc3C)c2=O)cc1 do in these assays?
D2 PAM-2: 2.3; D2 ag-1: 9.5

Results for O=C(c1ccc(-c2ccccc2)cc1)C1CCCN(Cc2ccncc2)C1 (configuration not stated) ?
D2 PAM-1: -15.7; D2 PAM-2: -37.5; D2 antagonist: 74.6*; D2 ag-1: 0.0; D2 ag-2: 5.0

How did Cc1ccc(-c2c(C(=O)N/N=C/c3ccsc3)nnn2-c2nonc2N)cc1 do in these assays?
D2 PAM-1: -0.6; D2 PAM-2: 21.2; D2 antagonist: 34.5*; D2 ag-1: 18.8; D2 ag-2: -4.0

What do the screens show for `COc1cc(OC)cc(C(=O)Nc2ccc(S(=O)(=O)Nc3nc(C)cc(C)n3)cc2)c1`?
D2 PAM-1: -3.5; D2 PAM-2: 1.2; D2 antagonist: 33.5*; D2 ag-1: -1.4; D2 ag-2: 4.8

What do the screens show for `COc1ccc2c(c1)CC(C(=O)Nc1ccc(Br)c(C)c1)CO2` (configuration not stated)?
D2 PAM-2: -2.6; D2 ag-1: 0.3

How did CSc1cccc(NC(=S)N(CCCN2CCCC(C)C2)Cc2cccs2)c1 (configuration not stated) do in these assays?
D2 PAM-1: -38.6; D2 PAM-2: -17.1; D2 antagonist: 45.6*; D2 ag-1: 0.3; D2 ag-2: -4.9

How did COc1ccc(/C(N)=N/OC(=O)c2ccc([N+](=O)[O-])c(C)c2)cc1OC do in these assays?
D2 PAM-1: -5.1; D2 PAM-2: -3.6; D2 antagonist: -10.8; D2 ag-1: 0.2; D2 ag-2: 1.7

What do the screens show for `Cc1ccc2c(c1)N(CC(=O)N1CCCC1)C(=O)CO2`?
D2 PAM-1: -2.2; D2 PAM-2: -8.4; D2 antagonist: 0.7; D2 ag-1: 0.6; D2 ag-2: -3.0

Results for COc1ccccc1Nc1nc(-c2sc(NC(=O)c3ccccc3)nc2C)cs1 ?
D2 PAM-1: -7.7; D2 PAM-2: -2.2; D2 antagonist: 9.2; D2 ag-1: 0.6; D2 ag-2: -2.2

What do the screens show for `CC(C)(C)CC(=O)Nc1nnc(SCC(=O)N2CCCCC2)s1`?
D2 PAM-1: 2.2; D2 PAM-2: 31.9*; D2 antagonist: -6.7; D2 ag-1: 0.2; D2 ag-2: -3.0

How did Cc1nn(S(=O)(=O)c2cccc([N+](=O)[O-])c2)c(C)c1S(=O)(=O)N1CCOCC1 do in these assays?
D2 PAM-1: 1.5; D2 PAM-2: -7.4; D2 antagonist: -1.4; D2 ag-1: 0.0; D2 ag-2: 3.6

How did COC(=O)C(CC(C)C)N1CCC(=O)c2ccccc2S1(=O)=O (configuration not stated) do in these assays?
D2 PAM-1: -6.8; D2 PAM-2: 8.2; D2 antagonist: 51.6*; D2 ag-1: -0.8; D2 ag-2: -0.2
